Among all 5,500 compounds or so, about 2,000 (36%) were called active. About 18% were inconclusive and are not listed. No stated cut-off is given here; in the data, active means normalized growth mostly below about 0.91 (no sharp cut-off); inconclusive means no clear call, values can overlap the other calls; inactive means mostly above about 0.92. The list shows a part of the results.
Test: chemical genetic growth profiling, strain panel (AID 1159580);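 further: tested at 20 µM; growth read once vehicle control cultures reached saturation at 30 °C; 1 = growth at the plate median or of vehicle wells; lower values mean less growth of the strain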
Details: growth OD

Measured: normalized growth

CCCc1cc(C(=O)Nc2ccc(N(CC)CC)cc2)nn1-c1ccccc1
active: S. cerevisiae deletion strains, locus YDL134C, strain PPH21, hits give low values 0.873 | S. cerevisiae deletion strains, locus YEL061C, strain CIN8, hits give low values 0.895 | S. cerevisiae deletion strains, locus YHR030C, strain SLT2, hits give low values 0.276 | S. cerevisiae deletion strains, locus YMR307W, strain GAS1, hits give low values 0.275 | S. cerevisiae deletion strains, locus YOL006C, strain TOP1, hits give low values 0.626
inactive: S. cerevisiae deletion strains, locus YAL013W, strain DEP1, hits give low values 0.98 | S. cerevisiae deletion strains, locus YBR229C, strain ROT2, hits give low values 0.983 | S. cerevisiae deletion strains, locus YDL101C, strain DUN1, hits give low values 0.981 | S. cerevisiae deletion strains, locus YDR150W, strain NUM1, hits give low values 0.966 | S. cerevisiae deletion strains, locus YGR078C, strain PAC10, hits give low values 0.975 | S. cerevisiae deletion strains, locus YHR087W, strain rtc3, hits give low values 0.981 | S. cerevisiae deletion strains, locus YJL187C, strain SWE1, hits give low values 0.991 | S. cerevisiae deletion strains, locus YJR043C, strain POL32, hits give low values 0.973 | S. cerevisiae deletion strains, locus YJR075W, strain HOC1, hits give low values 0.967 | S. cerevisiae deletion strains, locus YKL190W, strain CNB1, hits give low values 0.96 | S. cerevisiae deletion strains, locus YLR039C, strain RIC1, hits give low values 1 | S. cerevisiae deletion strains, locus YLR058C, strain SHM2 (second series), hits give low values 0.982 | S. cerevisiae deletion strains, locus YLR085C, strain ARP6, hits give low values 0.813 | S. cerevisiae deletion strains, locus YLR262C, strain YPT6, hits give low values 0.915 | S. cerevisiae deletion strains, locus YML094W, strain GIM5, hits give low values 0.911 | S. cerevisiae deletion strains, locus YMR219W, strain ESC1, hits give low values 0.999 | S. cerevisiae deletion strains, locus YMR263W, strain SAP30, hits give low values 0.991 | S. cerevisiae deletion strains, locus YNL153C, strain GIM3, hits give low values 0.987 | S. cerevisiae deletion strains, locus YNL298W, strain CLA4 (second series), hits give low values 0.884 | S. cerevisiae deletion strains, locus YNL322C, strain KRE1, hits give low values 0.991 | S. cerevisiae deletion strains, locus YNR030W, strain Alg12, hits give low values 0.89 | S. cerevisiae deletion strains, locus YPL055C, strain LGE1, hits give low values 0.973 | S. cerevisiae deletion strains, locus YPL241C, strain CIN2, hits give low values 0.92 | S. cerevisiae deletion strains, locus YPR135W, strain CTF4, hits give low values 0.718 | S. cerevisiae strains, strain wild type, hits give low values 0.922

From PubChem BioAssay AID1159580 (chemical genetic matrix, 2015)
